Assay outcomes: PubChem, National Center for Advancing Translational Sciences (NCATS)
LDHA inh – inhibitors of human lactate dehydrogenase A. purified LDHA, NADH/diaphorase-resazurin fluorescence; stronger effect = lower value. 0.15% of 480,000 active. AID 1347041. activity change, % (values are at about 110 or 230 µM); in the data active = activity change below about -30%; inconclusive = mostly about -25% to -30%;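 also: plate controls were DMSO wells for no effect and wells without enzyme for full effect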
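Human LDH5 at 2 nM final in Tris HCl pH 7.4 with 0.06 mM NADH and 0.2 mM pyruvate, reacted 5 minutes at room temperature. Remaining NADH coupled via diaphorase/resazurin; resorufin fluorescence read at 0 and 20 minutes, normalized to enzyme-free and DMSO wells.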
IDH1 R132H inh – human IDH1 R132H inhibition. IDH1-R132H enzyme, NADPH consumption, diaphorase/resazurin fluorescence. Potency, µM (highest dose often 76.6 µM), for inactives: top-dose activity change, negative = inhibition, usual class: inhibitors. 0.093% of 390,000 active; also: potency is read from the fitted curve at half-maximal effect; % is scaled to controls: 0 for no effect and ±100 for the full control effect; nearly all actives have a fitted effect of over 65% in size
Target sequence (O75874 whole entry R132H, stated change not applied): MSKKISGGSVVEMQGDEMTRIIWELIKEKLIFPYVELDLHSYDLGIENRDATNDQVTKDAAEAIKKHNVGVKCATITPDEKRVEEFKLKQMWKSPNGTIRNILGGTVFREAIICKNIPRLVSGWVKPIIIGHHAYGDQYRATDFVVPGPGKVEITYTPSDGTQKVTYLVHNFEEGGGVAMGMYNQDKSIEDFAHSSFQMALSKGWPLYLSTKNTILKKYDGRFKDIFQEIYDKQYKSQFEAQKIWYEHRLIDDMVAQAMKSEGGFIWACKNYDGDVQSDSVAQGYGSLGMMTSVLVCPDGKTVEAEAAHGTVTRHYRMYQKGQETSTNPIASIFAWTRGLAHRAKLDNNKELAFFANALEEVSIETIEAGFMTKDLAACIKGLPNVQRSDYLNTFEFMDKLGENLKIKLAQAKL
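IDH1-R132H (0.5 ug/mL dispensed) in pH 7.5 Tris buffer was preincubated 30 min with compound, then given a substrate mix of 0.016 mM NADPH and 2 mM alpha-KG for 80 min at room temperature; remaining NADPH was read by diaphorase/resazurin fluorescence.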
PINK1 expr mod – changes PINK1 expression; AID 624263; 0.2% of 410,000 active; Potency, µM (highest dose often 76.6 µM), without a hit: at the highest dose activation (PINK1 increase), usual class: activators; PINK1 immunofluorescence, high-content cytometry, 24 h; active = well fitted activation curve with a large enough effect; inconclusive = small, poorly fitted or top-dose-only effect; cell line not stated here; also: potency is read from the fitted curve at half-maximal effect; % of control where 0% means no effect; nearly all actives have a fitted effect of over 65% in size
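Stable cell line, 250 cells/well, 12 h attachment; compounds pinned at 5 concentrations, 24 h; CCCP control. Fixed with nuclear dye, primary antibodies 12 h at 10 degrees C, secondary plus cell stain; laser-scanning cytometer read.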
Vif-A3G inh – inhibitors of Vif-APOBEC3G interaction; Q9HC16; HeLa A3G-eYFP + Vif (tagged APOBEC3G with the HIV-1 protein that degrades it), YFP fluorescence, overnight; Potency, µM (series often up to 46.1 µM), inactives show top-dose activity, negative = active, actives largely listed as inhibitors; 0.076% of 410,000 active; AID 602310; also: potency is read from the fitted curve at half-maximal effect; % is scaled to controls: 0 for no effect and ±100 for the full control effect; nearly all actives have a fitted effect of over 60% in size
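HeLa cells stably expressing Vif and C-terminally eYFP-tagged A3G, seeded overnight at 37 deg C, then exposed to compound by pintool overnight at 37 deg C. Rise in yellow fluorescence (Ex 488/Em 500-530, Acumen) marks blocked Vif-driven A3G degradation.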
PTHR1 agonist – agonists of human PTHR1 parathyroid hormone receptor. HEK293 GP2 PTHR1 cells, GloSensor cAMP luminescence, 1 h. AID 743266. 0.075% of 410,000 active. Q03431. Potency, µM (doses to about 115 µM), for the others: at the top dose activation, actives largely listed as activators; also: potency is read from the fitted curve at half-maximal effect; nearly all actives have a fitted effect of over 55% in size
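HEK-293-derived GP2 cells expressing PTHR1 and a GloSensor cAMP reporter, 3,000/well, plated overnight, given luciferin plus IBMX (each 0.5 mM as added) for 1 h at 37 °C, then compound for 1 h at 37 °C. Luminescence was read after 15 min at room temperature.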
Vif-APOBEC3F blk – blocks the Vif interaction with APOBEC3F. 0.2% of 390,000 active. HeLa A3F-eYFP + Vif (tagged APOBEC3F with the HIV-1 protein that degrades it), YFP fluorescence increase. AID 602313. Potency, µM (series often up to 46.1 µM), inactives show at the highest dose activity, negative = active; also: potency is read from the fitted curve at half-maximal effect; % of control where 0% means no effect; nearly all actives have a fitted effect of over 65% in size
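HeLa cells stably expressing Vif plus C-terminally eYFP-tagged A3F were seeded, incubated overnight at 37 deg C, dosed with compound, incubated overnight again at 37 deg C. Yellow fluorescence (Ex 488/Em 500-530) reported blocked Vif-mediated A3F-eYFP degradation.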
Resorufin autofl – autofluorescence interference, mutant IDH1 hit counter-screen; shares compounds with IDH1 R132H inh; Resorufin detection reagent fluorescence interference, cell-free; inhibition of signal, % at 51.2 µM; 750 tested, under 10 active; AID 623980;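 also: 0% = wells with normal resorufin and full inhibition = wells lacking resorufin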
IDH1 WT – wild-type IDH1 (human) inhibition counterscreen; shares compounds with IDH1 R132H inh; WT IDH1 enzyme, NADPH diaphorase/resazurin fluorescence; Potency, µM (series often up to 115 µM), for inactives: at the highest dose activity change, negative = inhibition, hits mostly inhibitors; 9% of 750 active; AID 623995;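 also: potency is read from the fitted curve at half-maximal effect; 0% = full WT IDH1 enzyme control and full inhibition = no enzyme wells; nearly all actives have a fitted effect of over 55% in size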
Target sequence (O75874 whole entry, looked up): as the sequence (O75874 whole entry R132H, stated change not applied) above, with H132R counted along it
mIDH1 confirm – inhibits human mutant IDH1 enzyme in cherrypick confirmation; IDH1 R132H enzyme, NADPH diaphorase/resazurin fluorescence; Potency, µM (top dose mostly 76.6 µM), for inactives: at the highest dose activity change, negative = inhibition, usual class: inhibitors; shares compounds with IDH1 R132H inh; 83% of 750 active; also: potency is read from the fitted curve at half-maximal effect; nearly all actives have a fitted effect of over 50% in size
Starred values were filed as active, the others as inactive; i = inactive; ? = inconclusive; / = no result given. Compounds with a hit are over-represented: about 0.59% of the library has one in this group of screens. Unless noted, calls follow the shape of the dose curve; as a rule, active = well fitted curve in the direction sought with a large enough effect; inconclusive = small, poorly fitted or top-dose-only effect, or another doubt; inactive = no such curve, though single readings can be large; an effect the other way counts as inactive or inconclusive.

SMILES | LDHA inh | IDH1 R132H inh | PINK1 expr mod | Vif-A3G inh | PTHR1 agonist | Vif-APOBEC3F blk | Resorufin autofl | IDH1 WT | mIDH1 confirm
CCC(C)(C)NC(=O)C(c1ccccc1)N(Cc1cccs1)C(=O)Cn1nnc2ccccc21 (stereo not drawn) | -1 | ? | 20% | 2% | i | 0% | 5 | 4% | 16µM*
COCc1ccc(-c2c(-c3ccsc3)oc(=O)c3cc(OC)c(OC)cc23)cc1 | -5 | 16µM* | 5% | -18% | -52% | 3% | 6 | 1% | 10µM*
CC(C)c1ccccc1-n1c(SCc2cc(=O)oc3ccc4ccccc4c23)nnc1-c1cccnc1 | 0 | ? | -2% | 0% | i | -15% | 7 | -24% | 11µM*
CCOc1cc(/C=N/O)c(Br)cc1OCC(N)=O | 5 | / | / | / | / | / | / | / | /
O=C(Nc1nnc(SCc2ccc(F)cc2)s1)c1ccc2ncsc2c1 | -2 | 52µM* | 7% | 0% | -23% | -2% | -2 | -16% | 50µM*
COc1ccc(NC(=O)Cn2cnc3c(nnn3Cc3ccc(C)cc3)c2=O)c(OC)c1 | -3 | / | / | / | / | / | / | / | /
Cc1ccc2c(c1)c1ccc3c(c1n2C)C(=O)C=CC3=O | 7 | 41µM* | -2% | -17% | -5% | ? | 2 | 60% | 22µM*
Cc1cc(C(=O)Nc2cccc(I)c2)c(C)o1 | 11 | / | / | / | / | / | / | / | /
Cc1ccc(C2C(C#N)=C(N)Oc3cc(C)n(C)c(=O)c32)o1 (stereo not drawn) | -1 | / | / | / | / | / | / | / | /
Oc1ccc2ccccc2c1C=NCC12CC3CCC(CC(C3)C1)C2 | 24 | / | / | / | / | / | / | / | /
O=C(Oc1ccc2c(c1)O/C(=C\c1ccncc1)C2=O)c1ccccc1 | 2 | 52µM* | 3% | -4% | 0% | ? | 3 | 1% | 35µM*
COC(=O)c1ccoc1COC(=O)c1ccc2c(c1)CCCC2 | -1 | / | / | / | / | / | / | / | /
Cc1ccc(N2C(S)=C(C#N)C(=O)NC2c2cccs2)cc1 (stereo not drawn) | -2 | 52µM* | -1% | 0% | -20% | -18% | 4 | 20% | ?
CCCCCCCCCc1nc2sc3c(c2c(=O)n1NC(=O)c1ccccc1[N+](=O)[O-])CC(C)(C)OC3 | -1 | 9% | ? | -4% | -22% | -4% | / | / | /
CNc1ccc(Br)cc(C(=O)/C=C/c2cccc(Cl)c2Cl)c1=O | 8 | 7% | 9% | ? | -37% | ? | / | / | /
c1cc(-c2sc(-c3ccncc3)c(-c3ccncc3)c2-c2ccncc2)ccn1 | 14 | ? | 0% | -11% | -9% | -8% | 0 | ? | 28µM*
